Results published in ChEMBL document CHEMBL4513146, “CO-ADD screening of Karazin Kharkiv National University (Ukraine) compounds”.
Entries with a potency or affinity are not part of this list.

Columns and labels:
[1] = test system: Klebsiella pneumoniae; conditions: Concentration 32 ug.mL-1;; ASSAY_TEST Inhibition of Bacterial Growth; detection method Absorption (OD600); MEDIA CAMHB; plate type 384well; NBS; CORNING #3640; time 18 hr
[2] = test system: Candida albicans; conditions: Concentration 32 ug.mL-1; ASSAY_TEST Inhibition of Fungal Growth; detection method Absorption (OD530)
[3] = test system: Cryptococcus neoformans; conditions: Concentration 32 ug.mL-1; ASSAY_TEST Inhibition of Fungal Growth; detection method Resazurin; Absorption (OD600-OD570); plate type 384well; NBS; CORNING #3640

Row | SMILES | Inhibition [1] [%] | Inhibition [2] [%] | Inhibition [3] [%]
1 | Cc1ccc(NC(=O)Cn2nc3ccc(SCc4ccc(Cl)cc4)nn3c2=O)cc1C | 8.36 | 3.97 | -21.31
2 | CC(C)c1ccc(CNC(=O)CCc2nnc3c(N4CCCCC4)nc4ccccc4n23)cc1 | 8.5 | 0.52 | -24.76
3 | CCOC(=O)c1ccccc1NC(=O)Cn1nc2c(Oc3ccc(C)cc3)nccn2c1=O | -8.56 | 4.6 | -10.52
4 | CC(C)CCn1c(=O)c2ccc(C(=O)NC3CCCCC3)cc2n2c(=O)n(CC#N)nc12 | 4.36 | 4.75 | -17.66
5 | COc1ccccc1N1CCN(C(=O)CSc2nnc3c(=O)n(-c4ccccc4)ccn23)CC1 | 9.27 | 1.3 | -12.92
6 | C=Cc1ccc(CN(c2ccc(Cl)cc2)S(=O)(=O)c2cccn3c(C)nnc23)cc1 | 7.52 | 0.36 | -8.75
7 | Cn1c(=O)c2sccc2n2c(=O)n(Cc3ccc(Cl)cc3)nc12 | 4.35 | -0.47 | -19.86
8 | COC(=O)c1ccc(CN(c2ccc(F)cc2)S(=O)(=O)c2cccn3c(C)nnc23)o1 | 11.43 | 3.23 | -7.89
9 | Cc1ccc(NC(=O)Cn2c(=O)c3nnc(C(C)C)n3c3ccccc32)cc1C | 11.54 | 4.79 | -12.38
10 | CCCN(C)c1nccn2c(=O)n(CC(=O)Nc3cccc(SC)c3)nc12 | 8.64 | 8.61 | -6.21
11 | CCCN(C)c1nccn2c(=O)n(CC(=O)Nc3cccc(C(C)=O)c3)nc12 | 4.82 | 2.07 | -8.37
12 | Cc1ccc(NC(=O)CSc2nnc3n(CC4CCCO4)c(=O)c4sccc4n23)cc1F (stereo not given) | 6.62 | -2.27 | -15.18
13 | CCc1ccccc1NC(=O)Cn1nc2cc(C)nc(Nc3ccc(F)c(C)c3)n2c1=O | 11.82 | 5.42 | -2.36
14 | CC(C)c1ccc(Oc2nc3ccccc3n3c(=O)n(CC(=O)Nc4ccc5c(c4)OCO5)nc23)cc1 | 7.45 | 1.68 | -13.49
15 | O=S(=O)(c1cccn2cnnc12)N(Cc1cccc(Cl)c1)c1cc(F)cc(F)c1 | 8.32 | 1.62 | -7.91
16 | CCc1ccc(Cn2c(=O)c3sccc3n3c(SCc4cccc(C(F)(F)F)c4)nnc23)cc1 | 8.34 | 1.88 | -21.14
17 | N#CCSc1nnc2c(=O)n(-c3ccccc3)ccn12 | 18.13 | 2.9 | -7.27
18 | COc1cccc(Sc2nc3ccccc3n3c(=O)n(CC(=O)Nc4c(C)cc(C)cc4C)nc23)c1 | 4.89 | -0.39 | -17.68
19 | Cc1cc2nn(CC(=O)Nc3ccc(F)cc3)c(=O)n2c(Nc2ccccc2C)n1 | 4.2 | 1.24 | -11.54
20 | COc1ccccc1-n1ccn2c(SCc3ccc(Cl)cc3)nnc2c1=O | 8.98 | 1.6 | -13.63

Row | SMILES | Inhibition [1] [%] | Inhibition [2] [%] | Inhibition [3] [%]
21 | COc1ccc(NC(=O)Cn2nc3c4c5c(sc4ncn3c2=O)CCCC5)cc1 | 6.74 | 5.37 | -17.73
22 | Cc1ccc(Cl)cc1NC(=O)Cn1nc2c3c4c(sc3ncn2c1=O)CCCCC4 | 13.99 | 1.16 | -31.5
23 | CCc1nnc2ccc(S(=O)(=O)N(Cc3cccc(F)c3)c3ccc(OC)cc3)cn12 | -6.85 | 1.92 | -10.67
24 | COc1cccc(-n2ccn3c(SCc4cccc(F)c4)nnc3c2=O)c1 | 9.47 | 1.25 | -9.96
25 | CCc1nnc2c(=O)n(CC(=O)Nc3ccc(C(C)C)cc3)c3ccccc3n12 | 15.72 | -0.82 | -28.42
26 | CCCc1nnc2c(=O)n(CC(=O)N3CCCc4ccccc43)c3ccccc3n12 | 7.45 | 0.04 | -21.26
27 | CCOc1ccccc1NC(=O)Cn1nc2c(SC3CCCCC3)nccn2c1=O | 10.39 | 5.31 | -21.42
28 | Cc1ccc(NC(=O)CSc2nc3ccccc3n3cnnc23)c(Br)c1 | 0.14 | 3.27 | -26.85
29 | COc1cccc(-n2ccn3c(SCC(=O)c4ccc(C)cc4C)nnc3c2=O)c1 | 16.45 | 4.51 | -10.37
30 | CC(C)Cc1ccc(S(=O)(=O)Nc2ccc3nncn3n2)cc1 | 8.3 | 1.38 | -3.84
31 | COc1ccc(-c2cc3c4nnc(SCC(=O)Nc5cccc(Cl)c5C)n4ccn3n2)cc1 | -3.16 | 6.33 | -18.63
32 | Cc1cc(C)cc(NC(=O)Cn2nc3ccc(SCc4ccc(Cl)cc4)nn3c2=O)c1 | -2.52 | 46.75 | -25.54
33 | O=C(Cn1nc2c(Sc3cccc(F)c3)nccn2c1=O)Nc1cccc(C(F)(F)F)c1 | 14.77 | -0.63 | -9.77
34 | O=C(Cn1nc2c(N3CCOCC3)nc3ccccc3n2c1=O)Nc1ccccc1Br | 11.27 | 1.17 | -27.52
35 | CC(C)(C)S(=O)(=O)c1ccc2nn(CC(=O)Nc3ccc4c(c3)OCO4)c(=O)n2n1 | 2.44 | 1.02 | -2.55
36 | CCOc1ccc(-n2ccn3c(SCC(=O)Nc4ccc5c(c4)OCCO5)nnc3c2=O)cc1 | 3.14 | 6.39 | -10.75
37 | CCN(CCCNC(=O)CCc1nnc2ccc(-c3ccc(C)c(C)c3)nn12)c1ccccc1 | 13.51 | 13.02 | -7.8
38 | COc1cc(NC(=O)Cn2nc3ccc(SC(C)C)nn3c2=O)cc(OC)c1 | 4.22 | 10.99 | -7.98
39 | COC(=O)c1cccc(NC(=O)Cn2nc3ccc(-c4ccccc4)nn3c2=O)c1 | -4.82 | 4.96 | -15.91
40 | COc1ccc(CNC(=O)Cn2nc3c(Sc4ccc(C)cc4C)nccn3c2=O)cc1 | 6.84 | -0.37 | -7.66

Row | SMILES | Inhibition [1] [%] | Inhibition [2] [%] | Inhibition [3] [%]
41 | CCOC(=O)c1cccc(NC(=O)Cn2nc3c(Oc4cccc(C)c4C)nccn3c2=O)c1 | -1.37 | -0.11 | -1.74
42 | CCOc1ccc(-n2ccn3c(SCC(=O)c4ccc(C)cc4)nnc3c2=O)cc1 | 10.63 | 1.13 | -5.35
43 | O=C(Cn1nc2c3c4c(sc3ncn2c1=O)CCCC4)NCCc1ccc(Cl)cc1 | 9.47 | 7.92 | -14.7
44 | N#Cc1ccccc1NC(=O)Cn1nc2c(Oc3ccccc3)nccn2c1=O | 2.81 | -0.12 | -5.65
45 | COC(=O)c1ccc(NC(=O)Cn2nc3ccc(Sc4ccc(C)cc4)nn3c2=O)cc1 | 13.07 | 2.46 | -10.13
46 | Cc1ccc(C)c(NC(=O)Cn2nc3c4cc(-c5ccc(C)c(C)c5)nn4ccn3c2=O)c1 | 5.73 | -1.76 | -22.88
47 | COC(=O)c1ccc(NC(=O)Cn2c(=O)c3nnc(C(C)C)n3c3ccccc32)cc1 | 11.69 | -0.03 | -26.77
48 | Cc1ccc(C)c(NC(=O)Cn2nc3n(C)c(=O)c4c(c(-c5ccccc5)cn4C)n3c2=O)c1 | -7.88 | 1.95 | -9.34
49 | Cc1nnc2c(S(=O)(=O)N(Cc3ccc(F)cc3)c3ccc(C(C)C)cc3)cccn12 | 1.5 | 2.93 | -6.86
50 | CCOc1ccc(-c2nc(CSc3nc4ccccc4n4c(C(C)C)nnc34)c(C)o2)cc1 | 2.25 | -0.51 | -14.56
51 | CCOC(=O)c1ccc(NC(=O)CSc2nc3ccccc3n3c(C(C)C)nnc23)cc1 | 8.56 | -0.16 | -11.29
52 | COc1cc(NC(=O)C(C)Sc2nnc3c(=O)n(-c4ccc(C)c(C)c4)ccn23)cc(OC)c1 (stereo not given) | 1.23 | 2.85 | -8.2
53 | Cc1ccc2c(c1)N(C(=O)Cn1nc3ccc(SCc4ccc(Cl)cc4)nn3c1=O)CCO2 | 7.49 | 29.58 | -22.86
54 | Cc1ccccc1NC(=O)Cn1nc2ccc(SC3CCCCC3)nn2c1=O | 2.21 | -1.85 | -16.32
55 | COc1cc(NC(=O)Cn2nc3ccc(C(=O)NCc4ccccc4)cn3c2=O)cc(OC)c1OC | 1.38 | 5.58 | -8.4
56 | O=C(Cn1nc2ccc(-c3ccc(Cl)cc3)nn2c1=O)NC1CCCC1 | 16.69 | 1.09 | -13.05
57 | COc1cc(NC(=O)Cn2nc3ccc(-c4ccc(Cl)cc4)nn3c2=O)cc(OC)c1 | 6.35 | 1.47 | -13.03
58 | Cc1ccc(-c2ccc3nn(CC(=O)N4CCN(c5ccccc5F)CC4)c(=O)n3n2)cc1C | 9.79 | 0.84 | -7.8
59 | Cc1nnc2c(=O)n(CC(=O)Nc3ccc(Br)cc3)c3ccccc3n12 | 3.12 | 2.53 | -1.52
60 | Cc1cc(C)cc(Nc2nc(C)cc3nn(CC(=O)Nc4ccc(C)c(F)c4)c(=O)n23)c1 | 19.17 | 3.06 | -10.1
